In PubChem BioAssay (Tox21):
Several values for one entry are separate records, joined by “and”; a condition that tells them apart may be missing. Equal entries are not always repeated. Records with an inconclusive call do not appear. Entries that show only a call come without a potency. The source holds several records for some structures; these can differ, active in one and inactive in another. Activity calls are given as the source filed them. Calls come from the whole dose curve; as a rule, active = well fitted activation curve with a large enough effect in the repeat runs; inconclusive = weak or mixed curves; inactive = flat fitted curve, though single readings scatter.

experiment: A CellTox Green Cytotoxicity Assay to monitor cytotoxicity in HEK293 cells - 40 hour (AID 1224871); details: CellTox Green fluorescence; series mostly up to 76.8 µM; note: nearly all actives have a fitted effect of over 45% in size
In short: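 Fluorescence from a DNA-binding dye excluded by viable cells was measured repeatedly in the same HEK293 wells (600 cells/well) during continuous compound exposure at 37 C. Each assay gives one read point: 0, 8, 16, 24, 32 or 40 h.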
Potency is the fitted concentration of half-maximal effect.

Structure (SMILES)	Potency
CCCCC(CC)COC(=O)C(C#N)=C(c1ccccc1)c1ccccc1 (stereo unspecified)	inactive
OCCOCCOCCO	inactive
CC(C)CC(=O)CC(C)C	inactive
Nc1cc([N+](=O)[O-])ccc1O	inactive
Cc1cccc(O)c1	inactive
CCC(O)OC(O)CC (stereo unspecified)	inactive
CCCCCCCCCCCCCCCO	inactive
O=C(CC(C(=O)OC1CCCCC1)S(=O)(=O)O)OC1CCCCC1 (stereo unspecified)	inactive
C[C@H]1C[C@@H]2[C@H]([C@@H](O)C[C@@]3(C)[C@H]2CC[C@]3(O)C(=O)CO)[C@@]2(C)C=CC(=O)C=C12	inactive
N[C@@H](Cc1cc(I)c(Oc2cc(I)c(O)c(I)c2)c(I)c1)C(=O)O	inactive
O=C(Oc1ccccc1)c1ccccc1	inactive
CCc1cccc(C)c1N	inactive
ON=C1CCCCC1	inactive
Fc1ccc(Br)cc1	inactive
CCCCCCCCCCCCc1ccccc1	inactive
CCCCCC1=CCCC1=O	inactive
CC(C)(N)CO	inactive
OCC(CO)(CBr)CBr	inactive
CC(=O)CC(=O)Nc1ccccc1C	inactive
CCC(O)OCCCOC (stereo unspecified)	inactive
O=c1[nH]nnc2ccccc12	inactive
OC[C@H]1O[C@@](CO)(O[C@H]2O[C@H](CO)[C@@H](O)[C@H](O)[C@H]2O)[C@@H](O)[C@@H]1O	inactive
COS(C)(=O)=O	inactive
COCCCOc1ccnc(CS(=O)c2nc3ccccc3[nH]2)c1C (stereo unspecified)	inactive
O=P(OC(CCl)CCl)(OC(CCl)CCl)OC(CCl)CCl	inactive
COc1ccc(Nc2ccccc2)c(C)c1	inactive and 43.6 µM (active)
